# The campaign covered roughly 1,300 compounds. About 980 (75%) were called active. Not shown: some 4% with an inconclusive outcome. The list shows a part of the results. Values without a mark were called inactive.
# Biological target: Sulfhydryl oxidase 1 (Homo sapiens) (UniProt O00391)
# Test: QSOX1 enzyme inhibitors, primary screen, biochemical, HyperBlu H2O2 luminescence, HTS (AID 1347420); note: values above 100% were filed as inconclusive
# Details: recombinant QSOX1, HyperBlu H2O2 luminescence; at 12.5 µM; stronger effect = higher value; active = any value above zero
# Sequence of Sulfhydryl oxidase 1 (Homo sapiens) (O00391 whole entry, looked up): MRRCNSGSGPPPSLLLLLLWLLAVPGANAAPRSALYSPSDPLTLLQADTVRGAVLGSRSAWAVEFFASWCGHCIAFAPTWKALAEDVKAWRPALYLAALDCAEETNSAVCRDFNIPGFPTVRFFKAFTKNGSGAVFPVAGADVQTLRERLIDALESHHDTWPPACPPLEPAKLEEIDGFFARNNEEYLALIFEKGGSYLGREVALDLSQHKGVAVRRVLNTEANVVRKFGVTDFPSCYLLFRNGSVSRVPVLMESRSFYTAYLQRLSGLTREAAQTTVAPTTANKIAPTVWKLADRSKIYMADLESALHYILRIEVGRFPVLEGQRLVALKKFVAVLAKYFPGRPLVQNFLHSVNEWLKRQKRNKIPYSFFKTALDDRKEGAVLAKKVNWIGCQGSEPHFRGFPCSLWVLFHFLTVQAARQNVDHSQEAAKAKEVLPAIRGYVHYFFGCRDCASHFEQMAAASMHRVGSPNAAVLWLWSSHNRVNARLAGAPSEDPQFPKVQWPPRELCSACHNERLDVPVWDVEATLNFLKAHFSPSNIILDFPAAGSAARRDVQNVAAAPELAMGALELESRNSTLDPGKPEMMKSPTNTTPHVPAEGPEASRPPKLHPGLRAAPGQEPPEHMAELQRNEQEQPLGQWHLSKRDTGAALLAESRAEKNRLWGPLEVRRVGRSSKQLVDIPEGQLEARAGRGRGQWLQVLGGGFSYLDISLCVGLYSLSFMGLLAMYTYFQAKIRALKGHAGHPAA
row,SMILES,inhibition
1,O=c1[nH]c(=O)c2nc3ccccc3nc2[nH]1,3.9% (active)
2,CCOC(=O)C1=C(C)NC(C)=C(C(=O)OC)C1c1cccc([N+](=O)[O-])c1 (stereo unspecified),14% (active)
3,C[C@@H](NCCc1ccc(O)cc1)[C@@H](O)c1ccc(O)cc1,14.4% (active)
4,CC1=C(C(=O)O)N2C(=O)[C@@H](NC(=O)C(N)c3ccccc3)[C@H]2SC1 (stereo partly specified),37.1% (active)
5,CCOC(=O)c1ncn2c1CN(C)C(=O)c1cc(F)ccc1-2,11.8% (active)
6,Nc1ncnc2c1ncn2[C@@H]1O[C@H](COP(=O)(O)OP(=O)(O)OP(=O)(O)OP(=O)(O)OC[C@@H]2O[C@H](n3cnc4c(N)ncnc43)C(O)[C@@H]2O)[C@H](O)C1O (stereo partly specified),11.6% (active)
7,C=CCc1cccc(/C=N/NC(=O)CN2CCN(Cc3ccccc3)CC2)c1O,1.7% (active)
8,CCCCOc1cc(CC2CNC(=O)N2)ccc1OC (stereo unspecified),2.2% (active)
9,CN(C)CC[C@@H](c1ccc(Br)cc1)c1ccccn1,-5.9%
10,Cc1c(OCC(F)(F)F)ccnc1CS(=O)c1nc2ccccc2[nH]1 (stereo unspecified),2.3% (active)
11,NC(=Nc1ccccc1)NC(=O)c1nc(Cl)c(N)nc1N,13.3% (active)
12,Cc1cccc(C#Cc2ccccc2)n1,15.5% (active)
13,Cc1cc(C(C)(C)C)c(O)c(C)c1CC1=NCCN1,11.2% (active)
14,Oc1ccccc1O,62.9% (active)
15,N#C/C(=C\c1ccc(-c2cc(Cl)ccc2Cl)o1)C(=O)Nc1cccc2ncccc12,6.8% (active)
16,NCCCCCCCCCCN,12.8% (active)
17,OC[C@H]1O[C@@H](n2cnc3cncnc32)[C@H](O)[C@@H]1O,17% (active)
18,CC12C(=O)OC(=O)C1(C)C1CCC2O1 (stereo unspecified),1.8% (active)
19,C=C1C(=O)O[C@@H]2[C@H]3O[C@]3(C)CCC=C(C)CC[C@@H]12,-3.6%
20,Nc1ccc(-c2ccc3ccccc3n2)cc1,54.7% (active)
21,CN(C)C(=O)n1nnnc1Cc1ccc(-c2ccccc2)cc1,2.4% (active)
22,Cc1cccc(C)c1OCC(N)C(C)C (stereo unspecified),15.4% (active)
23,CC[C@H](NC(=O)c1c(C)c(-c2ccccc2)nc2ccccc12)c1ccccc1,9.3% (active)
24,CCCCC#Cc1nc(NC)c2ncn([C@@H]3O[C@H](CO)C(O)[C@@H]3O)c2n1 (stereo partly specified),20.2% (active)
25,O=C(O)CN(CCOCCOCCN(CC(=O)O)CC(=O)O)CC(=O)O,13.4% (active)
26,CNCCC(Oc1ccc(C(F)(F)F)cc1)c1ccccc1 (stereo unspecified),-9.7%

row,SMILES,inhibition
1,NC(N)=NC(=O)Cc1c(Cl)cccc1Cl,16.4% (active)
2,COc1ccc2c(c1OC)C(=O)O[C@@H]2[C@H]1c2c(cc3c(c2OC)OCO3)CCN1C,14.1% (active)
3,Cc1cccc(C(=O)NCN2CCN(c3ccccc3C#N)CC2)c1,-17.3%
4,O=C1c2ccccc2-c2n[nH]c3cccc1c23,-5.6%
5,O=C(N[C@@H](Cc1ccccc1)C(=O)CCl)OCc1ccccc1,0.2% (active)
6,CN1CCC[C@H]1c1cccnc1,2.5% (active)
7,NCCCCN=C(N)N,15.4% (active)
8,CCCCCC(O)c1cccc(OCc2ccc3ccccc3n2)c1 (stereo unspecified),-4.5%
9,N=C(N)c1ccc(OCCCCCOc2ccc(C(=N)N)cc2)cc1,14.9% (active)
10,CCc1c(C)[nH]c2c1C(=O)C(CN1CCOCC1)CC2 (stereo unspecified),17.7% (active)
11,CCC1(O)CC2CN(CCc3c([nH]c4ccccc34)[C@@](C(=O)OC)(c3cc4c(cc3OC)N(C=O)C3[C@]45CCN4CC=C[C@@](CC)([C@@H](OC(C)=O)[C@]3(O)C(=O)OC)[C@H]45)C2)C1 (stereo partly specified),2.9% (active)
12,CN1CCc2cc(NC(=O)Nc3cccnc3)ccc21,16.5% (active)
13,OCCN1CCN(CC/C=C2/c3ccccc3Sc3ccc(C(F)(F)F)cc32)CC1,3.4% (active)
14,COc1cc2nc(N3CCN(C(=O)C4CCCO4)CC3)nc(N)c2cc1OC (stereo unspecified),8.6% (active)
15,O=C(O)CN(CCN(CC(=O)O)CC(=O)O)CCN(CC(=O)O)CC(=O)O,25.6% (active)
16,CCCn1c(=O)c2[nH]c(-c3ccc(S(=O)(=O)O)cc3)nc2n(CCC)c1=O,20.3% (active)
17,Nc1nc(SCc2ccc([N+](=O)[O-])cc2)c2ncn([C@@H]3O[C@H](CO)[C@H](O)C3O)c2n1 (stereo partly specified),33.7% (active)
18,C[C@]12C=CC(=O)C=C1CC[C@H]1[C@@H]3C[C@@H](O)[C@](O)(C(=O)CO)[C@@]3(C)C[C@H](O)[C@@]12F,26.2% (active)
19,Nc1ccc(N2C(=O)c3ccccc3C2=O)c(Cl)c1,7.7% (active)
20,CC[C@@H](C)[C@H]1O[C@]2(CC[C@@H]1C)C[C@@H]1C[C@@H](C/C=C(\C)[C@@H](O[C@H]3C[C@H](OC)[C@@H](O[C@H]4C[C@H](OC)[C@@H](O)[C@H](C)O4)[C@H](C)O3)[C@@H](C)/C=C/C=C3\CO[C@@H]4[C@H](O)C(C)=C[C@@H](C(=O)O1)[C@]34O)O2,10.8% (active)
21,NC1(C(=O)O)CCc2cc(C(=O)O)ccc21 (stereo unspecified),11.9% (active)
22,O=c1ccn([C@@H]2O[C@H](COP(=O)(O)OP(=O)(O)O)[C@@H](O)[C@H]2O)c(=O)[nH]1,-0.8%
23,CCCCc1oc2ccccc2c1C(=O)c1cc(I)c(OCCN(CC)CC)c(I)c1,18% (active)
24,CCN(CC)CCNC(=O)c1ccc(N)cc1,7.8% (active)
25,CCn1ccnc1CC1COc2ccccc2O1 (stereo unspecified),-2.8%
26,OC1(c2ccc(Cl)cc2)CCN(Cc2c[nH]c3ccccc23)CC1,14.4% (active)

row,SMILES,inhibition
1,O=C(c1cc(O)c(O)c([N+](=O)[O-])c1)c1ccccc1F,83.5% (active)
2,N[C@@H](Cc1ccc(F)cc1)C(=O)O,-2.9%
3,CC(=O)Nc1nnc(S(N)(=O)=O)s1,14.5% (active)
4,O=C(O)c1cccnc1C(=O)O,5.1% (active)
5,Cc1cn([C@H]2C[C@@H](N=[N+]=[N-])[C@@H](CO)O2)c(=O)[nH]c1=O,18.1% (active)
6,N#CC(C#N)=C(N)/C(C#N)=C/c1ccc(O)cc1,85.4% (active)
7,O=C1CCC(N2C(=O)c3ccccc3C2=O)C(=O)N1 (stereo unspecified),3% (active)
8,Cn1cnc2c(NCc3ccccc3)nc(NCCO)nc21,12.8% (active)
9,O=C(O)CC1CCCc2ccccc2C1O (stereo unspecified),8.6% (active)
10,CC(C)Cc1ccc(C(C)C(=O)O)cc1 (stereo unspecified),-0.2%
11,NC(=O)c1cccc(N)c1,19% (active)
12,COc1ccccc1OCCNCC(O)COc1cccc2[nH]c3ccccc3c12 (stereo unspecified),11% (active)
13,CCCCCCN(CCCCCC)C(=O)Cc1c(-c2ccc(F)cc2)[nH]c2ccccc12,22.4% (active)
14,NC(=O)c1cnccn1,6.1% (active)
15,CC1=C(CC(=O)O)c2cc(F)ccc2/C1=C\c1ccc(S(C)(=O)=O)cc1,13.7% (active)
16,CN(C)S(=O)(=O)c1ccc2c(c1)/C(=C/c1cc3c([nH]1)CCCC3)C(=O)N2,52.1% (active)
17,COc1ccc(Cc2nccc3cc(OC)c(OC)cc23)cc1OC,-10.3%
18,C#CCN1C(C)=C(C(=O)OC)C(c2cccc([N+](=O)[O-])c2)C(C(=O)OCC)=C1C (stereo unspecified),7.8% (active)
19,CC(C)(C=O)Cc1cc(C(C)(C)C)c(O)c(C(C)(C)C)c1,2.8% (active)
20,CN1CCc2ccccc2Cc2[nH]c3ccccc3c2CC1,51.2% (active)
21,CC(CCc1ccc(O)cc1)NCCc1ccc(O)c(O)c1 (stereo unspecified),83.4% (active)
22,CCCCCCCCCCCCCCSCC(=O)O,9.4% (active)
23,O=C(CCCN1CCC(O)(c2cccc(C(F)(F)F)c2)CC1)c1ccc(F)cc1,1.8% (active)
24,O=C(O)CCCCCCCC(=O)O,11.4% (active)
25,N[C@H](C(=O)O)[C@H](Cc1ccccc1)C(=O)O,4.3% (active)
26,O=C(Nc1ccncc1)c1cc([N+](=O)[O-])ccc1Cl,41.9% (active)

row,SMILES,inhibition
1,CC(=O)Oc1cc(C(C)C)c(OCCN(C)C)cc1C,0.5% (active)
2,CCN(CC)CCCC(C)Nc1ccnc2cc(Cl)ccc12 (stereo unspecified),4.6% (active)
3,CCN(CC)CCCCCCCCOC(=O)c1cc(OC)c(OC)c(OC)c1,17.3% (active)
4,COc1cc2ncnc(Nc3cccc(Cl)c3)c2cc1OC,0.4% (active)
5,CNc1ncnc2c1ncn2[C@H]1C[C@H](OP(=O)(O)O)[C@@H](COP(=O)(O)O)O1,13.4% (active)
6,CN1CCN(c2nc3cc(C(F)(F)F)ccc3n3cccc23)CC1,12.2% (active)
7,CCSC(=N)N,3% (active)
8,N[C@H](C(=O)O)[C@H](O)C(=O)O,-0.9%
9,C[C@@H](CN1CCC(Cc2ccccc2)CC1)[C@@H](O)c1ccc(O)cc1,3.7% (active)
10,CC(C)(C)[C@]1(O)CCN2C[C@H]3c4ccccc4CCc4cccc(c43)[C@@H]2C1,-3.5%
11,CC(CN(C)C)CN1c2ccccc2CCc2ccccc21 (stereo unspecified),29.4% (active)
12,CCC1(O)CC2CN(CCc3c([nH]c4ccccc34)[C@@](C(=O)OC)(c3cc4c(cc3OC)N(C)C3[C@]45CCN4CC=C[C@@](CC)([C@@H](OC(C)=O)[C@]3(O)C(=O)OC)[C@H]45)C2)C1 (stereo partly specified),18.8% (active)
13,Cc1cn[nH]c1,-6.5%
14,CCCn1c(=O)[nH]c(=O)c2[nH]cnc21,3.6% (active)
15,CC(C)NCC(O)COc1cccc2[nH]ccc12 (stereo unspecified),8% (active)
16,CN1C[C@H](C(=O)N[C@]2(C)O[C@@]3(O)[C@@H]4CCCN4C(=O)[C@H](Cc4ccccc4)N3C2=O)C[C@@H]2c3cccc4[nH]cc(c34)C[C@H]21,50.6% (active)
17,Oc1ccc(O)cc1,14.7% (active)
18,CCCc1c(OCCCOc2ccc(OCC(=O)O)cc2)ccc(C(C)=O)c1O,17.6% (active)
19,Nc1nc(Cl)nc2c1ncn2[C@@H]1O[C@H](CO)[C@H](O)C1O (stereo partly specified),13.7% (active)
20,O=C(O)C1=CCCNC1,5.6% (active)
21,COCC(=O)O[C@]1(CCN(C)CCCc2nc3ccccc3[nH]2)CCc2cc(F)ccc2[C@@H]1C(C)C,2.9% (active)
22,CCOC(=O)C1=C[C@]2(CC)CCCN3CCc4c(n1c1ccccc41)[C@@H]32,8.5% (active)
23,NCC1OC(O[C@@H]2[C@H](O)C(OC3C(O)C(N)CC(N)C3OC3OC(CO)C(O)C(O)C3N)O[C@@H]2CO)C(N)C(O)C1O (stereo partly specified),-0.2%
